Among all 5,500 compounds or so, about 2,000 (36%) were called active. Another 18% or so got no clear call; they are omitted. No stated cut-off is given here; in the data, active means normalized growth mostly below about 0.91 (no sharp cut-off); inconclusive means no clear call, values can overlap the other calls; inactive means mostly above about 0.92. Some of the results follow.
Assay: chemical genetic growth profiling, strain panel (AID 1159580);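 further: tested at 20 µM; growth read once vehicle control cultures reached saturation at 30 °C; 1 = growth at the plate median or of vehicle wells; lower values mean less growth of the strain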
Details: S. cerevisiae deletion strains, growth OD

Measured: normalized growth

CC(=O)O[C@@H]1CC2C(C)(C)[C@@H](O)CC[C@]2(C)C2CC[C@@]3(C)[C@H](c4ccoc4)OC(=O)[C@H]4O[C@]43[C@@]21C (some centres not stated)
active: locus YBR021W, strain FUR4, active compounds read low 0.823
inactive: locus YAL021C, strain ccr4, active compounds read low 1.02 | locus YAL026C, strain drs2, active compounds read low 0.989 | locus YAL030W, strain snc1, active compounds read low 0.996 | locus YBL061C, strain skt5, active compounds read low 0.984 | locus YBR009C, strain hhf1, active compounds read low 1 | locus YBR023C, strain chs3, active compounds read low 0.991 | locus YBR171W, strain sec66, active compounds read low 0.993 | locus YBR229C, strain ROT2, active compounds read low 1.01 | locus YBR231C, strain swc5, active compounds read low 0.995 | locus YBR279W, strain paf1, active compounds read low 0.998 | locus YCL011C, strain gbp2, active compounds read low 0.985 | locus YCL016C, strain dcc1, active compounds read low 0.995 | locus YCL029C, strain bik1, active compounds read low 0.997 | locus YCL061C, strain MRC1, active compounds read low 0.994 | locus YCL069W, strain vba3, active compounds read low 0.988 | locus YCR088W, strain abp1, active compounds read low 0.988 | locus YDL005C, strain med2, active compounds read low 0.988 | locus YDL035C, strain GPR1, active compounds read low 0.967 | locus YDL040C, strain nat1, active compounds read low 0.986 | locus YDL074C, strain BRE1, active compounds read low 0.947 | locus YDL101C, strain DUN1, active compounds read low 1.02 | locus YDL134C, strain PPH21, active compounds read low 1 | locus YDL185W, strain tfp1, active compounds read low 1 | locus YDL192W, strain arf1, active compounds read low 0.964 | locus YDR001C, strain nth1, active compounds read low 0.996 | locus YDR069C, strain doa4, active compounds read low 1.01 | locus YDR101C, strain arx1, active compounds read low 0.973 | locus YDR137W, strain rgp1, active compounds read low 0.986 | locus YDR159W, strain sac3, active compounds read low 0.964 | locus YDR162C, strain NBP2, active compounds read low 0.987 | locus YDR195W, strain ref2 0.981 | locus YDR297W, strain sur2, active compounds read low 1.01 | locus YDR318W, strain mcm21, active compounds read low 0.99 | locus YDR334W, strain swr1, active compounds read low 1.01 | locus YDR335W, strain msn5, active compounds read low 0.995 | locus YDR388W, active compounds read low 1.02 | locus YDR392W, strain spt3, active compounds read low 0.968 | locus YDR502C, strain sam2, active compounds read low 1 | locus YEL003W, strain gim4, active compounds read low 0.987 | locus YEL037C, strain rad23, active compounds read low 0.995 | locus YEL061C, strain CIN8 (second series), active compounds read low 0.992 | locus YEL061C, strain CIN8, active compounds read low 1 | locus YER015W, strain faa2, active compounds read low 0.996 | locus YER016W, strain bim1, active compounds read low 0.989 | locus YER110C, active compounds read low 1.02 | locus YER111C, strain swi4, active compounds read low 0.98 | locus YER155C, strain BEM2 (second series), active compounds read low 1.01 | locus YER155C, strain BEM2, active compounds read low 1.02 | locus YER167W, strain BCK2, active compounds read low 0.996 | locus YFR010W, strain ubp6, active compounds read low 0.993 | locus YGL078C, strain dbp3, active compounds read low 1.02 | locus YGL086W, strain mad1, active compounds read low 0.998 | locus YGL167C, strain pmr1, active compounds read low 0.998 | locus YGL173C, strain kem1, active compounds read low 0.998 | locus YGL227W, strain vid30, active compounds read low 0.989 | locus YGL240W, strain doc1, active compounds read low 0.966 | locus YGL248W, strain PDE1, active compounds read low 1.01 | locus YGL253W, strain hxk2, active compounds read low 0.95 | locus YGR135W, strain pre9, active compounds read low 1.04 | locus YGR252W, strain gcn5, active compounds read low 0.975 | locus YHR013C, strain ard1, active compounds read low 0.988 | locus YHR027C, strain rpn1, active compounds read low 0.983 | locus YHR030C, strain SLT2, active compounds read low 1.01 | locus YHR079C, strain IRE1 (second series), active compounds read low 1.01 | locus YHR079C, strain IRE1, active compounds read low 1.02 | locus YHR094C, strain hxt1, active compounds read low 1.01 | locus YHR129C, strain ARP1, active compounds read low 1.01 | locus YHR142W, strain chs7, active compounds read low 0.992 | locus YHR200W, strain rpn10, active compounds read low 1.01 | locus YIL066C, strain RNR3, active compounds read low 0.967 | locus YIL073C, strain SPO22, active compounds read low 1.03 | locus YIL125W, strain kgd1, active compounds read low 1.01 | locus YIR030C, strain dcg1, active compounds read low 1 | locus YJL092W, strain hpr5, active compounds read low 0.995 | locus YJL095W, strain BCK1 (second series), active compounds read low 1.01 | locus YJL095W, strain BCK1, active compounds read low 1.01 | locus YJL115W, strain asf1, active compounds read low 0.997 | locus YJL129C, strain trk1, active compounds read low 0.976 | locus YJL134W, strain LCB3, active compounds read low 1.01 | locus YJL154C, strain vps35, active compounds read low 0.994 | locus YJL164C, strain tpk1, active compounds read low 1 | locus YJL166W, strain qcr8, active compounds read low 0.988 | locus YJL168C, strain set2, active compounds read low 1.01 | locus YJL187C, strain SWE1 (second series), active compounds read low 1.02 | locus YJL187C, strain SWE1, active compounds read low 0.991 | locus YJR043C, strain POL32, active compounds read low 0.979 | locus YJR066W, strain TOR1, active compounds read low 0.966 | locus YKL009W, strain mrt4, active compounds read low 0.964 | locus YKL068W, active compounds read low 1.01 | locus YKL085W, strain MDH1 (second series), active compounds read low 1 | locus YKL085W, strain MDH1, active compounds read low 1 | locus YKL160W, strain elf1, active compounds read low 0.997 | locus YKR001C, strain vps1, active compounds read low 1 | locus YKR026C, strain gcn3, active compounds read low 1 | locus YKR091W, strain srl3, active compounds read low 1 | locus YLL001W, strain dnm1, active compounds read low 0.996 | locus YLL026W, active compounds read low 0.997 | locus YLL041C, strain sdh2, active compounds read low 0.997 | locus YLR027C, strain aat2, active compounds read low 0.999 | locus YLR039C, strain RIC1, active compounds read low 0.981 | locus YLR058C, strain SHM2, active compounds read low 1 | locus YLR102C, strain apc9, active compounds read low 1.01 | locus YLR113W, strain HOG1, active compounds read low 0.968 | locus YLR221C, strain rsa3, active compounds read low 0.987 | locus YLR258W, strain gsy2, active compounds read low 1.01 | locus YLR262C, strain YPT6 (second series), active compounds read low 0.967 | locus YLR262C, strain YPT6, active compounds read low 0.974 | locus YLR268W, strain sec22, active compounds read low 0.967 | locus YLR320W, strain mms22, active compounds read low 0.989 | locus YLR330W, strain CHS5, active compounds read low 0.999 | locus YLR342W, strain FKS1, active compounds read low 0.992 | locus YLR357W, strain rsc2, active compounds read low 1.03 | locus YLR370C, strain arc18, active compounds read low 1.01 | locus YLR371W, strain rom2, active compounds read low 1.03 | locus YLR384C, strain iki3, active compounds read low 0.992 | locus YLR418C, strain cdc73, active compounds read low 0.968 | locus YML016C, strain PPZ1, active compounds read low 1.01 | locus YML032C, strain rad52, active compounds read low 0.997 | locus YML120C, strain ndi1, active compounds read low 1 | locus YML124C, strain tub3, active compounds read low 1 | locus YMR058W, strain fet3, active compounds read low 1.01 | locus YMR078C, strain ctf18, active compounds read low 1.01 | locus YMR125W, strain sto1, active compounds read low 1.02 | locus YMR129W, active compounds read low 0.993 | locus YMR205C, strain PFK2, active compounds read low 0.993 | locus YMR223W, strain ubp8, active compounds read low 1.01 | locus YMR231W, strain pep5, active compounds read low 0.959 | locus YMR307W, strain GAS1, active compounds read low 0.953 | locus YNL067W, strain RPL9B, active compounds read low 1.05 | locus YNL071W, strain lat1, active compounds read low 0.993 | locus YNL153C, strain GIM3, active compounds read low 1.04 | locus YNL183C, strain NPR1, active compounds read low 0.976 | locus YNL209W, strain ssb2, active compounds read low 0.992 | locus YNL233W, strain BNI4, active compounds read low 1.01 | locus YNL248C, strain rpa49, active compounds read low 0.995 | locus YNL250W, strain rad50, active compounds read low 1.04 | locus YNL271C, strain bni1, active compounds read low 0.999 | locus YNL298W, strain CLA4, active compounds read low 0.991 | locus YNL307C, strain MCK1, active compounds read low 1.01 | locus YNL322C, strain KRE1 (second series), active compounds read low 0.989 | locus YNR049C, strain mso1, active compounds read low 0.994 | locus YNR052C, strain pop2, active compounds read low 1.02 | locus YOL006C, strain TOP1, active compounds read low 0.891 | locus YOL012C, strain htz1 1.11 | locus YOL147C, strain pex11, active compounds read low 0.996 | locus YOR001W, strain rrp6, active compounds read low 0.981 | locus YOR061W, strain CKA2, active compounds read low 0.985 | locus YOR069W, strain VPS5, active compounds read low 1.01 | locus YOR070C, strain gyp1, active compounds read low 0.988 | locus YOR080W, strain dia2, active compounds read low 0.99 | locus YOR083W, strain WHI5, active compounds read low 1 | locus YOR106W, strain vam3, active compounds read low 0.984 | locus YOR136W, strain idh2, active compounds read low 1 | locus YOR144C, strain elg1, active compounds read low 1 | locus YOR184W, strain ser1, active compounds read low 0.949 | locus YOR231W, strain MKK1, active compounds read low 0.998 | locus YOR265W, strain rbl2, active compounds read low 1 | locus YOR270C, strain vph1, active compounds read low 0.912 | locus YOR290C, strain snf2, active compounds read low 0.978 | locus YOR316C, strain cot1, active compounds read low 1.01 | locus YPL051W, strain arl3, active compounds read low 1.01 | locus YPL078C, strain atp4, active compounds read low 0.991 | locus YPL106C, strain sse1, active compounds read low 1.01 | locus YPL240C, strain hsp82, active compounds read low 0.989 | locus YPL241C, strain CIN2, active compounds read low 1 | locus YPL256C, strain CLN2, active compounds read low 1.06 | locus YPR119W, strain clb2, active compounds read low 1.02 | locus YPR141C, strain kar3, active compounds read low 1.01 | locus YPR163C, strain tif3, active compounds read low 1 | locus YPR167C, strain met16, active compounds read low 1 | strain wtn01, active compounds read low 0.976
